The record followed here is ChEMBL document CHEMBL1157539, “Thousands of chemical starting points for antimalarial lead identification” (Nature, 2010).

Structures are written as SMILES.

The first assay has as its system Plasmodium falciparum. The assay can be described thus: GSK_TCMDC: Inhibition of Plasmodium falciparum 3D7 in whole red blood cells, using parasite LDH activity as an index of growth. Test compounds present at 2uM. It is filed as functional.
As for `COc1ccc2[nH]cc(C3CCN(CCC4CCN(C(=O)/C=C/c5ccc(Cl)c(Cl)c5)CC4)CC3)c2c1`, the Inhibition worked out at 100%.

`Cc1ccc(NC(=O)Nc2ccc(Cl)c(C(F)(F)F)c2)cc1-c1ccc(C(=O)NCCN2CCOCC2)cc1`: the Inhibition turned out to be 98%. The same measure, in the same setting: for `CCCCCCCN1CC[C@@H](CCCc2ccnc3ccc(OCCC4CCNCC4)cc23)[C@@H](CC)C1.Cl` the value was 100%; for `CCOc1ccc(-c2nonc2NC(=O)c2cccc(Cl)c2)cc1OCC`, 100%. The same measure, in the same setting: the figure for `Cc1cc(NC2CCCC2)nc(Nc2ccccc2C)n1` is 88%. Still for that read-out and setting: the figure for `COc1cccc(CC(=O)N2CCC(n3c(C)nc4ccc(F)cc43)CC2)c1` is 100%; for `Cc1cccc2nc(-c3ccc(-c4cccc(NC(=O)C(C)CN(C)C)c4)s3)[nH]c12` (stereo unspecified) it is 92%; for `CCCCCN1CCCC1CNS(=O)(=O)c1cccc(C(=O)Nc2cccc(C(F)(F)F)c2)c1.O=C(O)C(F)(F)F` (stereo unspecified) it is 96%. `COc1ccccc1NC(=O)CSc1nc2cccnc2n1-c1ccccc1OC`: the Inhibition was found to be 94%.

`Cn1cc(-c2ccccc2C(=O)O)c(=O)c2cc(Cl)ccc21` registered an Inhibition of 89%.

`Br.CC1(C)NC(N)=NC(=N)N1OCCCCOc1ccc(Cl)cc1C1CCCCC1` had an Inhibition of 93%. On the same count and under the same terms, for `COc1cc2ncnc(Nc3ccc(OCc4ccccc4)c(OCc4ccccc4)c3)c2cc1OC.Cl` the value was 100%; for `CN1CCN(c2nsc3ccc(-c4ccc(NC(=O)Nc5cc(C(F)(F)F)ccc5F)cc4)cc23)CC1.O=C(O)C(F)(F)F`, 99%; for `Br.CC1(C)NC(N)=NC(=N)N1OCCCOc1cc(Cl)cc(Cl)c1`, 95%. Same read-out and setting: the figure for `Cc1cc([N+](=O)[O-])ccc1NC(=O)Nc1cccc(C(F)(F)F)c1` is 100%; for `CCc1cn2c3c(cc(C(=O)N[C@@H](Cc4ccccc4)[C@H](O)CNCc4cccc(C)c4)cc13)N(C)S(=O)(=O)CC2.O=CO` it is 96%; for `CN1CCc2ccc(NC(=O)Nc3ccc(-c4ccccc4)cc3)cc2C1` it is 90%.

`COc1ccc(NC(=O)C2CCN(CCCCCNC(=O)/C=C/c3ccc(Cl)c(Cl)c3)CC2)cc1` had an Inhibition of 98%. Still for that read-out and setting: the figure for `CCCCN(CCCC)CCNC(=O)c1ccc(-c2nc3cc(Cl)ccc3[nH]2)c(OCC)c1` is 100%. Take `Cc1noc(C)c1-c1ccc2c(Nc3ccc(Cl)cc3)c(C(N)=O)cnc2c1.Cl`: the Inhibition worked out at 94%.

Regarding `O=C(NCCCNc1nc2ccccc2[nH]1)c1cccc(OC(F)(F)F)c1`, the Inhibition stood at 100%. On the same count and under the same terms, for `CC1(C)[C@H]2CC[C@@H](CNc3nc(NCCc4c[nH]cn4)nc(NCc4cc(F)ccc4F)n3)[C@@H]1C2` the value was 100%; for `CC1(C)NC(N)=NC(=N)N1OCc1cccc(Cl)c1Cl.Cl`, 92%. On to `O=C(Cn1c(CCc2cccc(F)c2F)nc(=O)c2ccccc21)N(CCN1CCCC1)Cc1ccc(-c2ccc(C(F)(F)F)cc2)cc1.O=C(O)C(O)C(O)C(=O)O`, for which the Inhibition was found to be 100%.

As to `O=C(Nc1ccc(Oc2ccccc2)cc1)N(CCN1CCCC1)Cc1ccc(-c2ccc(CN3CCNCC3)cc2)cc1.O=C(O)C(F)(F)F`, the Inhibition was 88%. Still for that read-out and setting: the figure for `Cc1cc(-c2ccc(CNCCc3cccs3)cc2)ccc1S(=O)(=O)NCc1ccccc1.O=C(O)C(F)(F)F` is 94%.

The subject of the next assay is Plasmodium falciparum. The assay can be described thus: GSK_TCMDC: Inhibition of Plasmodium falciparum Dd2 in whole red blood cells, using parasite LDH activity as an index of growth. Test compounds present at 2uM. In kind it is functional.
Turning to `Cc1[nH]c(C)c(Cc2ccc(Oc3ccc(OC(F)(F)F)cc3)cc2)c(=O)c1Br`, the Inhibition amounted to 87%. The compound `CCN(CC)CCCSc1ccc(-c2ccc(SCCCN(CC)CC)cc2)cc1` displayed an Inhibition of 30%.

Regarding `O=C(/C=C/c1ccc(C(F)(F)F)cc1)NCCCCCN1CCCN(C(=O)Nc2ccc(Cl)cc2)CC1`, the Inhibition stood at 0%. Still for that read-out and setting: for `CNC(=O)C(NC(=O)c1ccccc1C(=O)OC)c1ccccc1` (stereo unspecified) the value was 2%; for `CC(=O)Nc1ccc(C(=O)Nc2cccc(-c3ccc(-c4nc5cccc(C)c5[nH]4)cc3)c2)cn1`, 94%; for `Fc1ccc2[nH]c(-c3cccc(-c4ccc(CNCC5CCCO5)cc4)c3)nc2c1.O=C(O)C(F)(F)F` (stereo unspecified), 98%. As for `CCN(CC)CCN(Cc1ccc(-c2ccc(Cl)s2)cc1)C(=O)Cn1c(CCc2cccc(F)c2F)nc(=O)c2ccccc21.O=C(O)C(O)C(O)C(=O)O`, the Inhibition is 27%. Still for that read-out and setting: the figure for `CCOc1ccc(-c2nc(NC(=O)CS(=O)(=O)c3ccccc3)sc2C)cc1` is 59%; for `CCc1c(CCNCC/C=C/CCNCCc2ccc(OC)c(OC)c2CC)ccc(OC)c1OC.Cl` it is 7%. On the same count and under the same terms, for `CC(C)CCNC(=N)Nc1ccc(OCCCOc2ccc(NC(=N)NCCC(C)C)cc2)cc1` the value was 95%. Same read-out and setting: for `CC(C)c1ccc(NC(=O)c2ccc(NCCCN(C)Cc3ccccc3)c([N+](=O)[O-])c2)cc1` the value was 35%. Compound `CN1CCN(c2ccc(Nc3c4ccccc4nc4ccccc34)cc2)CC1` displayed an Inhibition of 94%. The same measure, in the same setting: for `Oc1c(C(Nc2ccccn2)c2ccco2)cc(Cl)c2cccnc12` (stereo unspecified) the value was 65%; for `COc1ccc(Cl)cc1NC(=O)CN(C)C(=O)c1cnn(-c2ccccc2)n1`, 99%; for `COc1ccc2[nH]cc(C3CCN(CCC4CCN(C(=O)/C=C/c5ccc(Cl)c(Cl)c5)CC4)CC3)c2c1`, 56%.

As to `Cc1ccc(NC(=O)Nc2ccc(Cl)c(C(F)(F)F)c2)cc1-c1ccc(C(=O)NCCN2CCOCC2)cc1`, the Inhibition is 31%.

For the compound `CCCCCCCN1CC[C@@H](CCCc2ccnc3ccc(OCCC4CCNCC4)cc23)[C@@H](CC)C1.Cl`, the Inhibition came to 100%. `CCOc1ccc(-c2nonc2NC(=O)c2cccc(Cl)c2)cc1OCC` had an Inhibition of 99%. With `Cc1cc(NC2CCCC2)nc(Nc2ccccc2C)n1`, the Inhibition was determined as 20%. Still for that read-out and setting: for `COc1cccc(CC(=O)N2CCC(n3c(C)nc4ccc(F)cc43)CC2)c1` the value was 99%; for `Cc1cccc2nc(-c3ccc(-c4cccc(NC(=O)C(C)CN(C)C)c4)s3)[nH]c12` (stereo unspecified), 69%; for `CCCCCN1CCCC1CNS(=O)(=O)c1cccc(C(=O)Nc2cccc(C(F)(F)F)c2)c1.O=C(O)C(F)(F)F` (stereo unspecified), 12%. Take `COc1ccccc1NC(=O)CSc1nc2cccnc2n1-c1ccccc1OC`: the Inhibition is 91%.

The compound `Cn1cc(-c2ccccc2C(=O)O)c(=O)c2cc(Cl)ccc21` displayed an Inhibition of 0%. The same measure, in the same setting: for `Br.CC1(C)NC(N)=NC(=N)N1OCCCCOc1ccc(Cl)cc1C1CCCCC1` the value was 97%; for `COc1cc2ncnc(Nc3ccc(OCc4ccccc4)c(OCc4ccccc4)c3)c2cc1OC.Cl`, 57%. Still for that read-out and setting: for `CN1CCN(c2nsc3ccc(-c4ccc(NC(=O)Nc5cc(C(F)(F)F)ccc5F)cc4)cc23)CC1.O=C(O)C(F)(F)F` the value was 64%; for `Br.CC1(C)NC(N)=NC(=N)N1OCCCOc1cc(Cl)cc(Cl)c1`, 97%.

In turn, `Cc1cc([N+](=O)[O-])ccc1NC(=O)Nc1cccc(C(F)(F)F)c1` showed an Inhibition of 100%. On the same count and under the same terms, the figure for `CCc1cn2c3c(cc(C(=O)N[C@@H](Cc4ccccc4)[C@H](O)CNCc4cccc(C)c4)cc13)N(C)S(=O)(=O)CC2.O=CO` is 98%.

For `CN1CCc2ccc(NC(=O)Nc3ccc(-c4ccccc4)cc3)cc2C1`, the Inhibition turned out to be 45%. Take `COc1ccc(NC(=O)C2CCN(CCCCCNC(=O)/C=C/c3ccc(Cl)c(Cl)c3)CC2)cc1`: the Inhibition is on record as 0%. On the same count and under the same terms, for `CCCCN(CCCC)CCNC(=O)c1ccc(-c2nc3cc(Cl)ccc3[nH]2)c(OCC)c1` the value was 80%; for `Cc1noc(C)c1-c1ccc2c(Nc3ccc(Cl)cc3)c(C(N)=O)cnc2c1.Cl`, 67%.

For the compound `O=C(NCCCNc1nc2ccccc2[nH]1)c1cccc(OC(F)(F)F)c1`, the Inhibition is reported as 27%. As to `CC1(C)[C@H]2CC[C@@H](CNc3nc(NCCc4c[nH]cn4)nc(NCc4cc(F)ccc4F)n3)[C@@H]1C2`, the Inhibition worked out at 91%.

The compound `CC1(C)NC(N)=NC(=N)N1OCc1cccc(Cl)c1Cl.Cl` displayed an Inhibition of 75%. On the same count and under the same terms, the figure for `O=C(Cn1c(CCc2cccc(F)c2F)nc(=O)c2ccccc21)N(CCN1CCCC1)Cc1ccc(-c2ccc(C(F)(F)F)cc2)cc1.O=C(O)C(O)C(O)C(=O)O` is 37%; for `O=C(Nc1ccc(Oc2ccccc2)cc1)N(CCN1CCCC1)Cc1ccc(-c2ccc(CN3CCNCC3)cc2)cc1.O=C(O)C(F)(F)F` it is 90%; for `Cc1cc(-c2ccc(CNCCc3cccs3)cc2)ccc1S(=O)(=O)NCc1ccccc1.O=C(O)C(F)(F)F` it is 0%.

What is called Inhibition is how much of the control response was suppressed.
